Reference: PubChem BioAssay AID1159580 (chemical genetic matrix, 2015)
Out of some 5,500 compounds screened, about 2,000 (36%) were called active. Roughly 18% stayed inconclusive and do not appear here. Cut-off read from the data, not from the text of the source: active = normalized growth mostly below about 0.91 (no sharp cut-off); inconclusive = no clear call, values can overlap the other calls; inactive = mostly above about 0.92. This is one part of the list.

Assay: chemical genetic growth profiling, strain panel (AID 1159580);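 note: tested at 20 µM; growth read once vehicle control cultures reached saturation at 30 °C; 1 = growth at the plate median or of vehicle wells; lower values mean less growth of the strain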
Conditions: growth OD
[1] = S. cerevisiae deletion strains, locus YAL013W, strain DEP1, active compounds read low
[2] = S. cerevisiae deletion strains, locus YDR150W, strain NUM1, active compounds read low
[3] = S. cerevisiae deletion strains, locus YGR078C, strain PAC10, active compounds read low
[4] = S. cerevisiae deletion strains, locus YHR030C, strain SLT2, active compounds read low
[5] = S. cerevisiae deletion strains, locus YJR075W, strain HOC1, active compounds read low
[6] = S. cerevisiae deletion strains, locus YMR263W, strain SAP30, active compounds read low
[7] = S. cerevisiae deletion strains, locus YNL153C, strain GIM3, active compounds read low
[8] = S. cerevisiae deletion strains, locus YNL322C, strain KRE1, active compounds read low
[9] = S. cerevisiae deletion strains, locus YPL241C, strain CIN2, active compounds read low

Measured: normalized growth

O=C(O)c1ccccc1Nc1cccc(OCc2ccc3ccccc3n2)c1
inactive: [1] 0.996 | S. cerevisiae deletion strains, locus YAL040C, strain CLN3, active compounds read low 0.932 | S. cerevisiae deletion strains, locus YCL061C, strain MRC1 (second series), active compounds read low 0.997 | [2] 1 | S. cerevisiae deletion strains, locus YDR363W, strain ESC2, active compounds read low 1 | S. cerevisiae deletion strains, locus YER002W, strain NOP16, active compounds read low 1.01 | [3] 0.967 | [4] 1.03 | S. cerevisiae deletion strains, locus YHR079C, strain IRE1, active compounds read low 1.03 | S. cerevisiae deletion strains, locus YJL095W, strain BCK1, active compounds read low 1.05 | S. cerevisiae deletion strains, locus YJR066W, strain TOR1, active compounds read low 0.968 | [5] 1.01 | S. cerevisiae deletion strains, locus YLR113W, strain HOG1, active compounds read low 1.01 | [6] 0.999 | S. cerevisiae deletion strains, locus YMR307W, strain GAS1, active compounds read low 1.04 | S. cerevisiae deletion strains, locus YNL128W, strain TEP1, active compounds read low 0.957 | [7] 1.04 | S. cerevisiae deletion strains, locus YNL175C, strain NOP13, active compounds read low 0.94 | S. cerevisiae deletion strains, locus YNL183C, strain NPR1, active compounds read low 0.981 | S. cerevisiae deletion strains, locus YNL197C, strain WHI3, active compounds read low 0.934 | S. cerevisiae deletion strains, locus YNL224C, strain SQS1, active compounds read low 0.95 | [8] 1.02 | S. cerevisiae deletion strains, locus YOR083W, strain WHI5 (second series), active compounds read low 0.959 | S. cerevisiae deletion strains, locus YOR231W, strain MKK1, active compounds read low 1.02 | [9] 0.989 | S. cerevisiae deletion strains, locus YPL256C, strain CLN2, active compounds read low 1.02

O=C(Nc1ccc(C(F)(F)F)cc1)Nc1ccccc1C(=O)O
inactive: [1] 0.975 | S. cerevisiae deletion strains, locus YBR229C, strain ROT2, active compounds read low 0.993 | S. cerevisiae deletion strains, locus YCL061C, strain MRC1, active compounds read low 0.967 | S. cerevisiae deletion strains, locus YDL101C, strain DUN1, active compounds read low 0.994 | S. cerevisiae deletion strains, locus YDL134C, strain PPH21, active compounds read low 0.989 | [2] 0.972 | S. cerevisiae deletion strains, locus YEL061C, strain CIN8, active compounds read low 1.01 | [3] 0.984 | S. cerevisiae deletion strains, locus YGR229C, strain SMI1, active compounds read low 0.975 | [4] 0.99 | S. cerevisiae deletion strains, locus YHR087W, strain rtc3, active compounds read low 0.994 | S. cerevisiae deletion strains, locus YJR043C, strain POL32, active compounds read low 0.981 | [5] 0.979 | S. cerevisiae deletion strains, locus YKL190W, strain CNB1, active compounds read low 0.989 | S. cerevisiae deletion strains, locus YLR039C, strain RIC1, active compounds read low 1.01 | S. cerevisiae deletion strains, locus YLR058C, strain SHM2 (second series), active compounds read low 0.979 | S. cerevisiae deletion strains, locus YLR085C, strain ARP6, active compounds read low 1 | S. cerevisiae deletion strains, locus YLR262C, strain YPT6, active compounds read low 0.935 | S. cerevisiae deletion strains, locus YML094W, strain GIM5, active compounds read low 1 | S. cerevisiae deletion strains, locus YMR219W, strain ESC1, active compounds read low 0.971 | [6] 0.991 | [7] 0.977 | S. cerevisiae deletion strains, locus YNL298W, strain CLA4 (second series), active compounds read low 0.96 | [8] 0.971 | S. cerevisiae deletion strains, locus YNR030W, strain Alg12, active compounds read low 1 | S. cerevisiae deletion strains, locus YOL006C, strain TOP1, active compounds read low 0.939 | S. cerevisiae deletion strains, locus YPL055C, strain LGE1, active compounds read low 0.996 | [9] 0.977 | S. cerevisiae deletion strains, locus YPR135W, strain CTF4, active compounds read low 0.949 | S. cerevisiae strains, strain wild type, active compounds read low 0.968
